The results in this text go back to PubChem BioAssay (Tox21).

Test [1] is described as follows: qHTS assay to identify aromatase inhibitors - cell viability counter screen (AID 743084;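 further: cells stimulated with testosterone during compound exposure; nearly all actives have a fitted effect of over 55% in size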). (Quantitative high-throughput screening tests each substance at several concentrations.)
For test [2], the target named is Aryl hydrocarbon receptor (Homo sapiens) (UniProt P35869). Briefly: qHTS assay to identify small molecule that activate the aryl hydrocarbon receptor (AhR) signaling pathway (AID 743085). Further: nearly all actives have a fitted effect of over 15% in size. Further: potency means the concentration at half of the fitted maximal effect.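 On activation: HG2L7.5c1 human HepG2 liver cells with stably integrated DRE-driven firefly reporter; series mostly up to about 70 µM.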 The procedure, abridged: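 Luminescence (ONE-Glo) from a dioxin-responsive-element luciferase reporter in HG2L7.5c1 HepG2 cells after 24 hr compound exposure at 37C; viability measured by CellTiter-Fluor fluorescence beforehand.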

A short description of test [3]: qHTS assay to identify small molecule that activate the aryl hydrocarbon receptor (AhR) signaling pathway - cell viability counter screen (AID 743086).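 Further: HepG2 liver cells carrying the AhR DRE luciferase reporter; series mostly up to about 70 µM; nearly all actives have a fitted effect of over 45% in size.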 The procedure, abridged:
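Cytotoxicity counter screen: CellTiter-Fluor signal (30 min, 37 C) in 4000 HepG2 cells/well carrying the DRE-luciferase reporter, following 24 h compound exposure at 37 C.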

Test [4] deals with Peroxisome proliferator-activated receptor gamma (Homo sapiens) (UniProt P37231). Briefly: qHTS assay to identify small molecule agonists of the peroxisome proliferator-activated receptor gamma (PPARg) signaling pathway (AID 743094; active means well fitted activation curve with a large enough effect in the signal ratio in the repeat runs, not every such curve was filed as active; the % refers to the signal ratio). An outline of the steps: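 GeneBLAzer PPARg UAS-bla HEK293H cells carrying a stably integrated beta-lactamase reporter were pre-incubated 5 h at 37C, then exposed to compounds in DMSO for 17 h at 37C; LiveBLAzer B/G FRET substrate was added for 1 h at room temperature and fluorescence read.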

The target is the same in test [5]. Briefly: qHTS assay to identify small molecule antagonists of the peroxisome proliferator-activated receptor gamma (PPARg) signaling pathway (AID 743191; calls by dose curve; further: series mostly up to about 63 µM; nearly all actives have a fitted effect of over 30% in size). The procedure, abridged: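 Beta-lactamase reporter under UAS control in HEK293H PPARg-bla cells; compound treatment 17 h at 37C. Read-out: fluorescence intensity after 1 h room-temperature incubation with LiveBLAzer B/G FRET substrate.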

A short description of test [6]: qHTS assay to identify small molecule antagonists of the peroxisome proliferator-activated receptor gamma (PPARg) signaling pathway - cell viability counter screen (AID 743194). Further: nearly all actives have a fitted effect of over 55% in size. Further: potency means the concentration at half of the fitted maximal effect. Particulars: Potency: co-treated with 50 nM rosiglitazone unless noted. The procedure, abridged:
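Viability was measured as CellTiter-Glo luminescence in GeneBLAzer PPARg UAS-bla HEK293H cells. These cells had been exposed 17 h at 37 C to compounds together with rosiglitazone at 50 nM final, with the beta-lactamase readout taken in the same wells.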

The nature of test [7]: qHTS assay for small molecule agonists of the antioxidant response element (ARE) signaling pathway - cell viability counter screen (AID 743203; calls by dose curve; further: nearly all actives have a fitted effect of over 55% in size; further: potency means the concentration at half of the fitted maximal effect). The procedure, abridged: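 CellSensor ARE-bla HepG2 cells, 2,000 per well, rested 5 hrs at 37C/5% CO2, then exposed to compound in DMSO for 16 hrs; viability read as CellTiter-Glo luminescence after 30 min at room temperature, in the reporter wells.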

Test [8] is described as follows: qHTS assay for small molecule activators of the heat shock response signaling pathway - cell viability counter screen (AID 743209). Further: nearly all actives have a fitted effect of over 50% in size. An outline of the steps:
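CellSensor HSE-bla HeLa cells, plated overnight at 37 C/5% CO2, were exposed to compounds in DMSO for 5 h at 37 C. Viability was then read in the same wells by CellTiter-Glo luminescence after 30 min at room temperature.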

Test [9] is described as follows: qHTS assay for small molecule activators of the heat shock response signaling pathway (AID 743210; active means well fitted activation curve with a large enough effect in the signal ratio in the repeat runs, with a control signal flat, not every such curve was filed as active; the % refers to the signal ratio;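 further: HeLa cells with beta-lactamase reporter driven by heat shock elements; series mostly up to about 63 µM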). An outline of the steps: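 In HSE-bla HeLa cells, 5 h compound incubation (37 C) precedes addition of LiveBLAzer B/G substrate; after 2.5 h at room temperature, fluorescence intensity indicates reporter induction.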
A short description of test [10]: qHTS assay to identify small molecule agonists of the peroxisome proliferator-activated receptor delta (PPARd) signaling pathway - cell viability counter screen (AID 743211). Further: nearly all actives have a fitted effect of over 55% in size. Further: potency means the concentration at half of the fitted maximal effect. An outline of the steps:
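Viability was measured as CellTiter-Glo luminescence (30 min, room temperature) in the same wells as the beta-lactamase readout. GeneBLAzer PPARd UAS-bla HEK293H cells received compound after 5 h plating and were incubated 17 h at 37 C.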

Test [11] deals with Peroxisome proliferator-activated receptor delta (Homo sapiens) (UniProt Q03181). In words: qHTS assay to identify small molecule agonists of the peroxisome proliferator-activated receptor delta (PPARd) signaling pathway (AID 743212; calls by dose curve). An outline of the steps: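 HEK293H UAS-bla reporter cells, human PPARd system; compounds delivered in DMSO after 5 h plating, then at 37 C. Beta-lactamase FRET read, 2 h RT substrate step.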

A short description of test [12]: qHTS assay to identify small molecule antagonists of the peroxisome proliferator-activated receptor delta (PPARd) signaling pathway - cell viability counter screen (AID 743213). Further: nearly all actives have a fitted effect of over 50% in size. Further: potency means the concentration at half of the fitted maximal effect. An outline of the steps: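 Cytotoxicity counter screen: CellTiter-Glo luminescence read 30 min after addition, in the same wells as the reporter assay. There, PPARd UAS-bla HEK293H cells (3000/well) were treated 17 h at 37 C with compound and 300 nM L165041.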

Test [13] in a line: qHTS assay to identify small molecule antagonists of the farnesoid-X-receptor (FXR) signaling pathway - cell viability counter screen (AID 743221; active means well fitted cell-killing curve with a large enough effect in the repeat runs, not every such curve was filed as active; further: nearly all actives have a fitted effect of over 50% in size; further: potency means the concentration at half of the fitted maximal effect). The procedure, abridged:
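Cytotoxicity counter screen run in the FXR-bla reporter wells: HEK 293T cells exposed to compound with 50 uM (final) chenodeoxycholic acid for 16 h, 37 C, then viability measured by CellTiter-Glo luminescence after 30 min, room temperature.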

The target of test [14] is Peroxisome proliferator-activated receptor delta (Homo sapiens) (UniProt Q03181). Briefly: qHTS assay to identify small molecule antagonists of the peroxisome proliferator-activated receptor delta (PPARd) signaling pathway (AID 743215; active means well fitted inhibition curve with a large enough effect in the signal ratio in the repeat runs, not every such curve was filed as active; the % refers to the signal ratio;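 further: cells stimulated with agonist L165041 at 300 nM final during compound exposure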; further: potency means the concentration at half of the fitted maximal effect). An outline of the steps:
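PPARd UAS-bla HEK293H cells were pre-incubated 5 h at 37 C, then given test compounds in DMSO plus agonist L165041 (300 nM final). After 17 h at 37 C, beta-lactamase FRET substrate was added; fluorescence read after 2 h at room temperature.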

The nature of test [15]: qHTS assay for small molecule agonists of the antioxidant response element (ARE) signaling pathway (AID 743202; active means well fitted activation curve with a large enough effect in the signal ratio in the repeat runs, not every such curve was filed as active; the % refers to the signal ratio; further: potency means the concentration at half of the fitted maximal effect). An outline of the steps:
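An ARE-responsive beta-lactamase gene stably integrated in HepG2 cells serves as reporter. After 5 h plating and 16 h compound incubation at 37 C, fluorescence of the B/G FRET substrate was measured.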

A short description of test [16]: qHTS assay to identify small molecule agonists of the farnesoid-X-receptor (FXR) signaling pathway - cell viability counter screen (AID 743218). Further: nearly all actives have a fitted effect of over 45% in size. Further: potency means the concentration at half of the fitted maximal effect. The procedure, abridged:
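FXR-UAS-bla HEK 293T cells, plated 5 h at 37 C, were exposed to compounds for 16 h at 37 C. CellTiter-Glo was then added to the same wells as the bla readout; luminescence read after 30 min at room temperature.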

Test [17] has as its target Vitamin D3 receptor (Homo sapiens) (UniProt P11473). In words: qHTS assay to identify small molecule agonists of the vitamin D receptor (VDR) signaling pathway (AID 743222; calls by dose curve). An outline of the steps:
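VDR-bla cells were plated 4 h at 37C/5% CO2, then exposed to compounds in DMSO for 16 h. After LiveBLAzer B/G FRET substrate addition and 2 h at room temperature, beta-lactamase reporter fluorescence was read.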

The target is the same in test [18]. In words: qHTS assay to identify small molecule antagonists of the vitamin D receptor (VDR) signaling pathway (AID 743223; active means well fitted inhibition curve with a large enough effect in the signal ratio in the repeat runs, not every such curve was filed as active; the % refers to the signal ratio). The procedure, abridged: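 Antagonist mode: compound added to VDR-bla cells alongside agonist 1alpha,25-dihydroxyvitamin D3 (3 nM final), incubation 16 h at 37C. Read-out is LiveBLAzer FRET fluorescence, 2 h at room temperature.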
The target in test [19] is Bile acid receptor (Homo sapiens) (UniProt Q96RI1). Briefly: qHTS assay to identify small molecule agonists of the farnesoid-X-receptor (FXR) signaling pathway (AID 743220; active means well fitted activation curve with a large enough effect in the signal ratio in the repeat runs, not every such curve was filed as active; the % refers to the signal ratio). The procedure, abridged: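 Beta-lactamase reporter under UAS control in GeneBLAzer FXR HEK 293T cells (5000/well) measured with LiveBLAzer FRET substrate after 2 h at room temperature. Compound exposure lasted 16 h at 37C.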

Values joined by “and” are separate entries in the source; they are usually repeats but may differ in a detail not shown here. Equal values may be shown once. Results filed as inconclusive are left out. The source holds several records for some structures; these can differ, active in one and inactive in another. Active and inactive are the calls of the source. Unless noted, the call rests on the fitted dose curve; in most records, active means well fitted curve in the direction sought with a large enough effect in the repeat runs; inconclusive means weak or mixed curves; inactive means no such curve, though single readings can be large; an effect the other way counts as inactive or inconclusive.

Chain of Peroxisome proliferator-activated receptor delta (Homo sapiens) (Q03181 whole entry, looked up): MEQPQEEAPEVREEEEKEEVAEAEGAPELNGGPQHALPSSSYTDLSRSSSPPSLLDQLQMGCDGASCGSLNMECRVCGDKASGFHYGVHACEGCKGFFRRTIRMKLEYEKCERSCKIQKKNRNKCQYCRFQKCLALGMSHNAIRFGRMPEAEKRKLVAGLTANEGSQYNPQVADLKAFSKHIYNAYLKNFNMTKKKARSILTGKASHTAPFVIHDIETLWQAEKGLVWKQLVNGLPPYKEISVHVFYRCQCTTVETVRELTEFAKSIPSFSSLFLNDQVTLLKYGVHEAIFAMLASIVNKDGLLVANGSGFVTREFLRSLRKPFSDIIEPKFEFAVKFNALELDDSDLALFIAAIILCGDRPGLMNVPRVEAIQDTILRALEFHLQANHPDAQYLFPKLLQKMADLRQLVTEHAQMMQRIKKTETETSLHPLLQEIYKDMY
Chain of Aryl hydrocarbon receptor (Homo sapiens) (P35869 whole entry, looked up): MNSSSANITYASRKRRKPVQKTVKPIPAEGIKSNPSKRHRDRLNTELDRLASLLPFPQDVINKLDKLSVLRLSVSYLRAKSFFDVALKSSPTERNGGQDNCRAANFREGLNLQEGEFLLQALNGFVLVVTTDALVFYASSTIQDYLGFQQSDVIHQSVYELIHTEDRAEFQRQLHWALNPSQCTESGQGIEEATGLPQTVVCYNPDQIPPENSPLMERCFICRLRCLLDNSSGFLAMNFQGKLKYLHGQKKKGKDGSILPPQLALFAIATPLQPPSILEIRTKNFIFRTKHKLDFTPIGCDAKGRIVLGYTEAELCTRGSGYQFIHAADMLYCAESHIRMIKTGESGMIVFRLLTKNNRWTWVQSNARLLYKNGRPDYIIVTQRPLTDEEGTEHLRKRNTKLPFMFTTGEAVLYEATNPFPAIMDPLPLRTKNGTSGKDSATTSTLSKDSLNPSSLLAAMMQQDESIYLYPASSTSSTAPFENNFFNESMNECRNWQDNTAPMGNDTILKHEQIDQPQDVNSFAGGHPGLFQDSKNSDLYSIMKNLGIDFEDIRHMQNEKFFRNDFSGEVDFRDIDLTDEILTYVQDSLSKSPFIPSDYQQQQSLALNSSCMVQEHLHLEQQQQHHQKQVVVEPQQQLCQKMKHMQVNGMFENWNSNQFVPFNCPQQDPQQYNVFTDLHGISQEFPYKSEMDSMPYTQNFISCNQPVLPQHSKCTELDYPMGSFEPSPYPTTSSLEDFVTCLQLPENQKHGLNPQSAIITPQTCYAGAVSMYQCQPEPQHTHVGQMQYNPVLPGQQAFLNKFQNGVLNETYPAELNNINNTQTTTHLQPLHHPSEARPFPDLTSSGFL
Chain of Peroxisome proliferator-activated receptor gamma (Homo sapiens) (P37231 whole entry, looked up): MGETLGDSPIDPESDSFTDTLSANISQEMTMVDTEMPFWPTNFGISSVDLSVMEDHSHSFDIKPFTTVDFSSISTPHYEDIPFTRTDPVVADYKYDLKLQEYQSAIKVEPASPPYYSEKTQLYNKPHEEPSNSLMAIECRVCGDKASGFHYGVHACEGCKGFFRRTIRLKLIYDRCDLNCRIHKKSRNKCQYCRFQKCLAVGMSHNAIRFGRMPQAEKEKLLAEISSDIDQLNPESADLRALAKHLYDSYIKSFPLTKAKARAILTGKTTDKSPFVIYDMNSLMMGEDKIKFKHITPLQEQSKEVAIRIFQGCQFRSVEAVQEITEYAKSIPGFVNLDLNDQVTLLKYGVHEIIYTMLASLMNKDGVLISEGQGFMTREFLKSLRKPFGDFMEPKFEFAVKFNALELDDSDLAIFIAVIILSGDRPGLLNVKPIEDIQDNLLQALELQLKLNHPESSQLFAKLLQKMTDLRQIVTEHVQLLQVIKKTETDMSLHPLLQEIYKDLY
Chain of Vitamin D3 receptor (Homo sapiens) (P11473 whole entry, looked up): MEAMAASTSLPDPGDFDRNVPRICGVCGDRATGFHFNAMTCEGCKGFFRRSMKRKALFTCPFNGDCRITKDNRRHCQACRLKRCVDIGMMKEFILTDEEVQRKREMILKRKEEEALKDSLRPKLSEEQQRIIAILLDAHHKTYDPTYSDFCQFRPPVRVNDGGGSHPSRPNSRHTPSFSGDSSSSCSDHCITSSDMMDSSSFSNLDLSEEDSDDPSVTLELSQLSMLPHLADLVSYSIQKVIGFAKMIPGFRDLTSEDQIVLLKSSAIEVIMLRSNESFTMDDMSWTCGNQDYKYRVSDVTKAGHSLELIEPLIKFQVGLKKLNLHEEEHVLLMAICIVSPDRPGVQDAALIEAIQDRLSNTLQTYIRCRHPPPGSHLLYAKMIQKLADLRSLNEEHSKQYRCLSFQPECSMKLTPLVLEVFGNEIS
Chain of Bile acid receptor (Homo sapiens) (Q96RI1 whole entry, looked up): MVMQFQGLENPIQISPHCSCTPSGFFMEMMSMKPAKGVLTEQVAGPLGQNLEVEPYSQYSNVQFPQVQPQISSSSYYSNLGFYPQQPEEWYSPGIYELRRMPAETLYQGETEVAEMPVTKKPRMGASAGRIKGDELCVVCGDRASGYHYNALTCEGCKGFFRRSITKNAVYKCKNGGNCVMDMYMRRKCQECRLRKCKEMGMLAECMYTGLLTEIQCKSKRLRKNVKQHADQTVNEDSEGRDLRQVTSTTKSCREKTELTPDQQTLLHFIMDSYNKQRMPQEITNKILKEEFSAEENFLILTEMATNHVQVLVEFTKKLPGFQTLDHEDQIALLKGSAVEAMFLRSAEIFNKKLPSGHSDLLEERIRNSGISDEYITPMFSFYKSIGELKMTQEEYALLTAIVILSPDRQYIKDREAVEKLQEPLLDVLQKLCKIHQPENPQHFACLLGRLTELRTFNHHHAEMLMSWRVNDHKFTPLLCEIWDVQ

In the case of `CCOc1cc(Oc2ccc(C(F)(F)F)cc2Cl)ccc1[N+](=O)[O-]`, the Potency entry in [1], in [2], in test [3], in test [4], in test [5] and in test [6] was “inactive” each time. The Potency entry in [7], in test [8], in test [9], in [10], in test [11] and in test [12] was “inactive” each time. In addition, in test [13], the Potency entry is “inactive”.
In the case of `CCOC(=O)C(C)OC(=O)c1cc(Oc2ccc(C(F)(F)F)cc2Cl)ccc1[N+](=O)[O-]` (stereo unspecified), the Potency result in test [1], in test [2], in test [3], in test [4], in test [6] and in test [7] was “inactive” throughout. The Potency entry in [8], in [11], in test [12], in [14] and in test [13] was “inactive” throughout.
On to `O=[N+]([O-])c1c(Cl)c(Cl)c(Cl)c(Cl)c1Cl`, for which the Potency entry in test [1], in test [2], in test [3], in test [4], in test [6] and in test [8] was “inactive” in each case. Moreover, the Potency entry in test [9], in test [10], in test [11], in test [12], in test [14] and in [16] was “inactive” throughout. In addition, the Potency entry in test [13] was “inactive”. The Potency in [15] is 24.2 µM (active); in [7] it was 19.3 µM (active). Moreover, the molecule was classed as inactive in [17] and in [18].
As to `CNC(=O)Oc1cccc2c1OC(C)(C)O2`, the Potency entry in [1], in [2], in test [3], in test [4], in test [5] and in [6] was “inactive” in each case. In addition, the Potency result in test [7], in test [8], in test [9], in test [10], in test [12] and in [14] was “inactive” in each case. Besides, the Potency entry in [16] and in test [13] was “inactive” throughout. Further, the outcome in test [19] and in [17] was inactive.
As for `O=C(Nc1ccc(Br)cc1)c1cc(Br)cc(Br)c1O`, the Potency entry in test [1], in [3], in test [4] and in test [11] was “inactive” each time. The Potency in [2] is 5.31 µM (active) and 3.42 µM (active) and 3.06 µM (active); in test [6] it was 488 nM (active) and 245 nM (active) and 3.76 µM (active); in test [7] it was 34.2 µM (active) and 9.69 µM (active) and 13.3 µM (active); in [10], 6.14 µM (active) and 2.45 µM (active) and 8.41 µM (active); in test [12] it was 1.55 µM (active); in test [14], 6.89 µM (active). In addition, the Potency in test [16] was 3.45 µM (active) and 1.55 µM (active) and 7.5 µM (active); in [13], 9.74 µM (active) and 2.45 µM (active) and 13.3 µM (active). The molecule was called inactive in test [17] and in [18].
As for `Cc1ccc(OP(=O)(Oc2ccc(C)cc2)Oc2ccc(C)cc2)cc1`, the Potency entry in [1], in test [2], in test [3], in test [4], in test [6] and in [15] was “inactive” each time. For the same molecule, the Potency entry in test [7], in test [8], in test [9], in [10], in [11] and in test [12] was “inactive” throughout. Moreover, the Potency entry in test [14] and in test [13] was “inactive” in each case. Further, the molecule was called inactive in [17] and in test [18].
Take `CCCCCCOC(=O)c1ccccc1C(=O)OCCCCCC`: the Potency result in test [1], in [2], in test [3], in [4], in test [5] and in [6] was “inactive” each time. The Potency result in [15], in test [7], in test [8], in test [9], in [11] and in test [12] was “inactive” in each case. Further, the Potency entry in test [14], in test [16] and in test [13] was “inactive” throughout.
As to `CC1(C)C(C=C(Cl)Cl)C1C(=O)OC(C#N)c1cccc(Oc2ccccc2)c1` (stereo unspecified), the Potency entry in test [1], in test [2], in test [3], in test [4], in test [5] and in [6] was “inactive” each time. The Potency entry in test [7], in test [8], in test [9], in [10], in test [12] and in test [16] was “inactive” each time. Further, the Potency entry in test [13] is “inactive”. In addition, the outcome in test [17] and in [18] was inactive.
In the case of `CCCCNC(=O)n1c(NC(=O)OC)nc2ccccc21`, the Potency result in test [1], in test [3], in [4], in test [5], in [6] and in test [15] was “inactive” in each case. Further, the Potency entry in test [7], in [8], in test [9], in test [10], in test [12] and in [13] was “inactive” throughout. In addition, the Potency in test [2] was 34.2 µM (active) and inactive. Besides, in [17], the outcome was inactive.
